Most compounds without a hit are left out; they make up all but 2.2% or so of the library.
HTR5A inv ctr – HTR5A inverse agonists in luminescence cell assay, primary screen, counter-screen for OPRM1-OPRD1 heterodimer inverse agonist project, full-deck HTS | 5-hydroxytryptamine receptor 5A (Homo sapiens), P47898 | inhibition, % at 9.3 µM | HTR5A cell line, inverse agonism | 340,000 tested, 0.083% active; in the data active = inhibition mostly above about 23%, no sharp cut-off; inactive = mostly below about 18%
m5-HT2A agonist – mouse Htr2a agonists via beta-arrestin recruitment, primary screen, cell-based, luminescence | AID 624169, 2012 | 5-hydroxytryptamine receptor 2A (Mus musculus), P35363 | CHO-K1 mHTR2A beta-arrestin complementation; percent of 30 µM serotonin response | activation, % at 7.6 µM | 360,000 tested, 0.66% active;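 active = activation above a run cutoff, the mean activation of all tested compounds plus 3 SD, cut at about 14% in these data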
Target sequence (P35363 whole entry, looked up): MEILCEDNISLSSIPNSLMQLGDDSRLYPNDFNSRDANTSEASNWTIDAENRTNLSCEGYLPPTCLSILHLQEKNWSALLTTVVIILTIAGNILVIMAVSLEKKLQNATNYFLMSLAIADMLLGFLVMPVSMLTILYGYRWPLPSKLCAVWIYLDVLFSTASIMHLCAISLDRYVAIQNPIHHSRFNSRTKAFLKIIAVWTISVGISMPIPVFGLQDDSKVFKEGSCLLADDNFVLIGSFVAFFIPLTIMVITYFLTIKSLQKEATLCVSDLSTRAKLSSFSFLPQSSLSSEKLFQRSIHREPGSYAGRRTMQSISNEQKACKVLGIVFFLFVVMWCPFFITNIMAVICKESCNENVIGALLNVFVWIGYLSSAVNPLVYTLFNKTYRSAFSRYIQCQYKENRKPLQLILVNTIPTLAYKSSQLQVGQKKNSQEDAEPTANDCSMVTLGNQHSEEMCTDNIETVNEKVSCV
sPLA2-III inh – human group III sPLA2 inhibitors, primary screen, biochemical, QFRET, BODIPY PC-A2 liposome substrate. AID 743126, 2013. Group 3 secretory phospholipase A2 (Homo sapiens), Q9NZ20. inhibition, % at 12.2 µM. QFRET BODIPY PC-A2 liposome hydrolysis, fluorescence. 370,000 tested, 0.56% active;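 active = inhibition above mean plus 3 SD of compounds lying within the high and low control bounds, cut at about 19% in these data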
HTR5A ag ctr – HTR5A agonists in luminescence cell assay, primary screen, counter-screen for OPRM1-OPRD1 heterodimer agonist project, full-deck HTS; 5-hydroxytryptamine receptor 5A (Homo sapiens), P47898; activation, % at 9.3 µM; cell-based; 340,000 tested, 0.61% active; AID 504692, 2011; in the data active = activation mostly above about 9.5%, no sharp cut-off; inactive = mostly below about 7.6%
MOR-DOR inv ag – inverse agonists of MOR-DOR heterodimerization, primary screen, cell-based, luminescence | Mu-type opioid receptor (Homo sapiens) + Delta-type opioid receptor (Homo sapiens), … | cell-based MOR-DOR heterodimer luminescence, inverse agonism | inhibition, % at 9.3 µM | 340,000 tested, 0.21% active; in the data active = inhibition above about 22%, passing the limit was not always enough
OPRM1-OPRD1 ag – agonists of OPRM1-OPRD1 heterodimerization, primary screen, cell-based, luminescence | 340,000 tested, 0.3% active | Mu-type opioid receptor (Homo sapiens) + Delta-type opioid receptor (Homo sapiens), … | activation, % at 9.3 µM | cells; in the data active = activation above about 18%
hGIII sPLA2 conf – human group III sPLA2 inhibitors, confirmation, biochemical, QFRET, triplicate | shares compounds with sPLA2-III inh | recombinant hGIII-sPLA2, BODIPY PC-A2 QFRET fluorescence | inhibition, % at 12.2 µM | 2,000 tested, 34% active | AID 743280, 2014;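 active = mean inhibition across triplicates above the hit cutoff set in the earlier primary screen, cut at about 19% in these data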
BODIPY interf – 535nm fluorescence optical interference, confirmation, artefact control for HGIII-sPLA2 inhibitor project, biochemical, QFRET; shares compounds with sPLA2-III inh; BODIPY FL product fluorescence interference; inhibition, % at 12.2 µM; 2,000 tested, 8.5% active;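 active = average inhibition above the solvent-only control mean plus 3 SD, cut at about 6% in these data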
BODIPY interf DR – 535nm fluorescence optical interference, dose response, artefact control for HGIII-sPLA2 inhibitor project, biochemical, QFRET. shares compounds with sPLA2-III inh. BODIPY FL product fluorescence interference, cell-free. IC50, µM. 240 tested, under 10 active;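 active = IC50 at or below 10 µM; inactive = IC50 above 10 µM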
Numbers stand for hits; 0 = inactive; - = no result shown.

SMILES	HTR5A inv ctr	m5-HT2A agonist	sPLA2-III inh	HTR5A ag ctr	MOR-DOR inv ag	OPRM1-OPRD1 ag	hGIII sPLA2 conf	BODIPY interf	others
COc1ccc(N/N=C/c2c(C(=O)O)ccc3ccccc23)cc1	0	0	19	0	0	0	0	0
C=CCNC(=S)NNC(=O)c1cccn(Cc2ccc(Cl)cc2Cl)c1=O	0	0	26.0	0	0	0	22.0	0
NC(=O)c1ccc(-c2ccc(N3C(c4ccsc4)=Cc4ccc(F)cc4C3CC(=O)c3ccco3)cc2)cc1 (stereo not given)	-	0	26	-	-	-	0	0
CC1=C(C(=O)Nc2cccc(C(=O)NC(C)C)c2)SCCO1	0	0	0	0	0	0	-	-
CCOC(=O)c1cc2c(=Cc3ccc(N(C)C)cc3)c3ccccc3n2[n+]1C	0	0	28	0	0	0	35	0	BODIPY interf DR=0
O=C(NC1CCCCN(Cc2cccc(F)c2)C1=O)c1cccc(C(F)(F)F)c1 (stereo not given)	-	-	0	-	-	-	-	-
CCOc1ccc(S(=O)(=O)Nc2ccc(Cl)cn2)c(C)c1C	0	0	0	0	0	0	-	-
Cc1c(C(=O)NNC(=S)NCc2ccc(Cl)cc2)oc2ccccc12	0	0	24	0	0	0	0	16
C=CCN1[C@H](CC(C)C)COc2cc(F)ccc2S1(=O)=O	-	-	0	-	-	-	-	-
C=CCNC(=S)NNC(=O)c1ccc(C)c(Cl)c1	0	0	22.6	0	0	0	20.8	0
Cc1cccc(C(=O)Nc2ccnc(-c3ccncc3)n2)c1	0	0	0	0	0	0	-	-
COC(CNC(=O)[C@H](Cc1ccccc1)NC1(C(=O)NC2CCCCC2)CCCC1)OC	-	-	0	-	-	-	-	-
COc1ccc(-n2c(COc3ccccc3)nnc2SCC(=O)Nc2ccccc2-c2ccccc2)cc1	-	-	0	-	-	-	-	-
O=C(NNC(=S)Nc1ccc(F)cc1)c1cccc([N+](=O)[O-])c1	0	0	25	0	0	0	31	0
NS(=O)(=O)c1ccc(N=Nc2c(O)c(C(=O)O)cc3ccccc23)cc1	0	0	33	0	0	0	25	0
O=C(NC(=S)NNC(=O)c1ccccc1O)c1cccc([N+](=O)[O-])c1	0	0	41	0	0	0	27	0
COC(=O)[C@]12C[C@H](CC(=O)NCc3ccc(OC)c(OC)c3)C(=O)N(Cc3ccc4c(c3)OCO4)C1=C[C@H](C(C)C)O[C@@H]2C1CC1	-	-	0	-	-	-	-	-
Cc1cc(NC(=O)CSc2nnc(-c3ccncc3)n2Cc2ccccc2)n(-c2ccccc2)n1	0	0	0	0	0	0	-	-
CCOC(=O)C(=O)NNc1ccc(F)cc1	-	0	21.2	-	-	-	0	0
CC[C@H](C)[C@@H](CN[C@H](C)CNC)NCCC(c1ccccc1)c1ccccc1	0	0	26	0	0	0	0	0
CCOc1ccc(NC(=S)NN2C(C)CCCC2C)cc1 (stereo not given)	0	0	22	0	0	0	0	0
O=C(CSc1nnc(SCc2cccc3ccccc23)s1)Nc1ccccc1-c1ccccc1	-	-	0	-	-	-	-	-
COC(=O)[C@]12C[C@H](CC(=O)N3CCCC3)C(=O)N(Cc3ccco3)C1=C[C@H](C(C)(C)C)O[C@@H]2C	-	-	0	-	-	-	-	-
Cc1ccc(C(=O)NCC(=O)NCC(=O)OCC(=O)c2ccc(F)cc2)cc1	0	0	27	0	0	0	0	0
COCCn1c(SCC(=O)Nc2cc(C)nn2-c2ccccc2)nnc1-c1ccncc1	0	0	20	0	0	0	0	0
SMILES	HTR5A inv ctr	m5-HT2A agonist	sPLA2-III inh	HTR5A ag ctr	MOR-DOR inv ag	OPRM1-OPRD1 ag	hGIII sPLA2 conf	BODIPY interf	others
CC(C)(C)OC(=O)N1CCC[C@@H]1C(=O)N1CCC[C@@H]1C(=O)NCc1ccccc1	-	-	0	-	-	-	-	-
Cc1cc(C(=O)NNC(=S)NC2CCCCC2)cs1	0	0	25	0	0	0	37	0	BODIPY interf DR=0
CCC1(c2ccccc2)NC(=S)N(c2cccc(C)c2C)N1 (stereo not given)	0	0	20	0	0	0	22	0
CCOCCCNC(=O)c1ccc2c(=O)n(Cc3ccc4c(c3)OCO4)c(=S)[nH]c2c1	0	0	0	0	0	0	-	-
NC(=O)C1CC(=O)N(c2ccc(OCc3ccc(Cl)c(Cl)c3)cc2)C1 (stereo not given)	-	0	21	-	-	-	0	0
CCCN1/C(=C2/SC(=S)N(CC)C2=O)C=Cc2ccccc21	0	0	0	0	0	0	-	-
CCCCSc1nnc([C@@H](NC(=O)OC(C)(C)C)C(C)C)o1	0	0	0	0	0	0	-	-
O=C(CN1C(=O)NC2(CCCC2)C1=O)N1CCN(S(=O)(=O)c2ccccc2F)CC1	0	0	0	0	0	0	-	-
CCn1c(CSCc2ccc(C)cc2)n[nH]c1=S	0	0	30	0	0	0	25	0
CC(C)C[C@H]1COc2cccc(F)c2S(=O)(=O)N1Cc1cn(CCC2OCCO2)nn1	-	-	0	-	-	-	-	-
COC(=O)c1ccc(N2CCOCC2)c(NC(=O)Nc2cccc(OC)c2)c1	0	0	0	0	0	0	-	-
O=C(CSCc1c(F)cccc1Cl)NNC(=S)NC1CCCCC1	0	0	21	0	0	0	0	0
COc1cc(/C=N\NC(=O)c2ccc(-c3ccccc3)cc2)cc(OC)c1O	0	0	0	0	0	0	-	-
Cc1cccc(-n2c(Cc3cc(=O)[nH]c(=O)[nH]3)nnc2SCC(=O)N2CCc3ccccc32)c1	0	0	0	0	0	0	-	-
[C-]#[N+][C@]12C(=O)[C@H](C=C(Cl)[C@@]1(C)C=C)C(C)(C)[C@H]1C(=O)N(C)c3cccc2c31	-	-	31	-	-	-	21	0
Cc1ccc(NC(=O)OC2CC3CC2[C@H]2CCCCN2C3)cc1 (stereo not given in full)	-	-	0	-	-	-	-	-
Cc1c(Cl)cccc1NC(=S)NCC(C)C	0	0	0	0	0	0	-	-
CCCCCCCCNC(=O)c1cccnc1SCC(=O)Nc1ccc(OC)cc1OC	0	0	22	0	0	0	0	0
CC(=O)N1N=C(c2ccc(C(C)(C)C)cc2)OC1(C)C	0	0	20	0	0	0	0	0
C=CCNC(=S)NNc1nc2c(c(=O)[nH]1)C1(CCCCC1)Cc1ccccc1-2	0	0	25	0	0	0	29	0	BODIPY interf DR=0
CCC(C(=O)Nc1ccccc1N1CCCC1)c1ccccc1F (stereo not given)	-	-	0	-	-	-	-	-
